Experimental data published in paper PMC12136788.
Over roughly 24,000 sequences, “enrichment r” has its median near 0.99; the highest 2% begin near 3.7. A selection follows.

B1: chr1:163117127:163117128:-_ENSG00000143248_ENST00000313961|hu_mus|hu_hu_hu_mus_False|78_98 (ssRNA)
RNA: GGGAGUUCUACAGUCCGACGAUCUGCUACAAAGGAUGGAGGAAAUAUCACAGGGCAUGAUUUCAUAGCCUGACCAGAUGACUACUUGAUUAGCUCCUUAUAAAAUUCAGAGCGCACAAAGCGGGGCAGAGAAUCCUUCUCCAUCAACAGAGGAUUGAGCAUCA
B2: chr3:131220538:131220539:-_ENSG00000114686_ENST00000264995|hu_mus|motif|central (ssRNA)
RNA: GGGAGUUCUACAGUCCGACGAUCUUCUUCAGAAAGAUGUUCAUCCCACCAAGUACUACUCUUGCUGUGGAGAUUUCGGACAAAGAACAAGAUAUUCUUUCUUCUCUCUAAGCCGGGGUCAGCACCUAGGCCUCUGGCGCCACACAACAGAGGAUUGAGCAUCA
B3: chr6:82862619:82862620:-_ENSMUSG00000000627_ENSMUST00000000641|mus_mus|FALSE|FALSE (ssRNA)
RNA: GGGAGUUCUACAGUCCGACGAUCAACCUGCUUGUAAUUUCCUACACACUUUUCUGGGUUCCUUUUGUCAUCCCUCAAUAGCUAGAAUGUUGUGAAGUUCAUUUUAAAUGGAAGCCAAGGAAAGAGGGCUCAGCCUCCACUCCACAACAGAGGAUUGAGCAUCA
B4: chr4:107545374:107545375:+_ENSMUSG00000028613_ENSMUST00000106731|mus_mus|FALSE|FALSE (ssRNA)
RNA: GGGAGUUCUACAGUCCGACGAUCGUUGAUGGAUAGCCACAAAGCAUAAUUUUAUUUACAAAAAAAUCAAGCCCCUCAAACCUAAAAAAGCUCUCAACUCAAACAUCCUCUGUAAAUACUGUAUUCAAAUGAUGAGUGAAGUUUCAACAGAGGAUUGAGCAUCA
B5: chr1:174973770:174973771:+_ENSG00000116161_ENST00000406752|hu_mus|FALSE|FALSE (ssRNA)
RNA: GGGAGUUCUACAGUCCGACGAUCGAGUUCCGUCUCAAUCUUGGACUUUUCACUUGUAAGAGUAUCACGUAGUCUUUUCCUAGUGGACUUUUCCAGCAAUACUUUGACCUCUUCUAGGUCUUUCUGCAACUCUUCCAAAACGGACAACAGAGGAUUGAGCAUCA
B6: chr22:19452774:19452775:-_ENSG00000070010_ENST00000399523|hu_hu|hu_hu_hu_mus_False|1_68 (ssRNA)
RNA: GGGAGUUCUACAGUCCGACGAUCCUUCUCAUUGUAGUUGAUAGCAAUCACAUCUCCAGUCGUCAGACAGGCAAAGUUUCUCAAUGCAUUUUCUAAUACCGCUUUAGGGUUGGUAAUAUCCAGGAAGUCUGGGCUCUGAGGUUGCAACAGAGGAUUGAGCAUCA
B7: 64993253_64993373_409_3pUTR_ENSMUSG00000029920_ENSMUST00000031984|mouse|control|control (ssRNA)
RNA: GGGAGUUCUACAGUCCGACGAUCCUUCAGCACUAAGAGAAAUUGGUGACGAAGGACGGGCCUGGGAGGGCUGAGGGGCUGCUUCGGGUGCUUCCUCAAUCUUACUCCUUUUCUCAAAGCGAAAACGGUCCAAGUUGAAAAGAUCAACAGAGGAUUGAGCAUCA
B8: chr2:160855017:160855018:-_ENSMUSG00000057133_ENSMUST00000039782|mus_hu|FALSE|FALSE (ssRNA)
RNA: GGGAGUUCUACAGUCCGACGAUCAUCCUUUUCGAGCUCUUCCAUUGUGGCCCAUUUACAAUGUAAGUAGGAAAAAUUUCUAUACUUAACGUAGAACAGCUCCAAGUCGAACGGAGGUUCUCCUGGGUGAACCUCCUGGACAGUCAACAGAGGAUUGAGCAUCA
B9: chr14:63761926:63761927:+_ENSMUSG00000021939_ENSMUST00000006235|mus_mus|FALSE|FALSE (ssRNA)
RNA: GGGAGUUCUACAGUCCGACGAUCCUGCCAAUGUCAAGCAGAGGGAGAAUUGGUUUAUUGGCACAGACAUUCCUUGUUAAACUACAGGGUUAAGUGGUAACUACAACAAAAAGCAAGUUUUUUUUUCCAGACUAGUUUCAUUGUCAACAGAGGAUUGAGCAUCA
B10: chr1:23381596:23381597:+_ENSG00000004487_ENST00000356634|hu_hu|motif|central (ssRNA)
RNA: GGGAGUUCUACAGUCCGACGAUCAGUUGGUAGGGGUUUUAUCCUCUUAUAGAUGCCGAAGUUGAUAAGACCAUGACGCUCGGAAUAACUGUGAACUCGGUGGACAAGCACAGUAUCACUGUUAUAAGGUGCUUCUAAUUGUUGCAACAGAGGAUUGAGCAUCA
B11: chr1:220276048:220276049:+_ENSG00000067704_ENST00000302637|hu_hu|hu_hu_hu_mus_True|18_88 (ssRNA)
RNA: GGGAGUUCUACAGUCCGACGAUCGCAAAUUGCCUGGUUGGCGGGAAUCGUCCAAGGCUGGGUGGUCCAAACUAAAACGCUAACAGGGGAUGAGGCAUCUGUAAGAGACUCCAACUUUGGAGAAGGCCUCAGGAGGGGGAAUCUCAACAGAGGAUUGAGCAUCA
B12: chr11:111909998:111909999:+_ENSG00000150768_ENST00000533297|hu_hu|FALSE|FALSE (ssRNA)
RNA: GGGAGUUCUACAGUCCGACGAUCACCCUUCCCUUUGGUCCAGCAGGAGUAGCUGGGCAGGGUGCUGAAGGUGUAGGAGCUAAAGGCUGGGGAGUUGGAGGAACAGCGGCCACCGGGGGUGGGGUAGGUGGUGGCACUUGUGGUCAACAGAGGAUUGAGCAUCA
B13: 91020203_91021877_1494_CDS_ENSMUSG00000030091_ENSMUST00000032179|mouse|control|control (ssRNA)
RNA: GGGAGUUCUACAGUCCGACGAUCCAUGACCCCCUUGACGGUGACUGUGGCAACCAUGGAGCUUGACGAAGACCAGCUGAAGUUCCCACUGCCCCCAUGGGCCUUUAUGGUAUACUGAUAGGCGCCUGUCUUUGGUUGCCAUGGCAACAGAGGAUUGAGCAUCA
B14: chr7:7679991:7679992:-_ENSG00000106399_ENST00000396682|hu_hu|hu_hu_hu_mus_False|88_98 (ssRNA)
RNA: GGGAGUUCUACAGUCCGACGAUCUGGGAUGAAUCUUUUCCAGCCUCCCUACGAAGCACACGGGCCGGUCGAUAUACUGUGGUAACAUGCUGGCGUUGACGCGCGCUUUGGGGAGCUGCAUUAUGUCCUCCAUGAUUCUGCCGCCAACAGAGGAUUGAGCAUCA
B15: chr8:104075188:104075189:+_ENSG00000155097_ENST00000518738|hu_hu|motif|central (ssRNA)
RNA: GGGAGUUCUACAGUCCGACGAUCCUUCCUAAACAAGGUGACAUUACACAGGUAACUGUCUUGGUCCUCUGAAAGAACAUUGCGGGACCUUGGAACUACCAUUUCGGCUAGUGUUUCAUACUGCUUAAUCCAGUCGUUGUGGUUCAACAGAGGAUUGAGCAUCA
B16: chr8:122087627:122087628:-_ENSMUSG00000034189_ENSMUST00000036049|mus_hu|FALSE|FALSE (ssRNA)
RNA: GGGAGUUCUACAGUCCGACGAUCUAGUUACAAAAUAAUACUUUUCAGUAGUCUUUCUUGAUGCACAUUUAAAAACCAGCACAACUCCUCUAGUGAAAUGGUCAAUUUCCCUUAAAAAACAACAUCUGAAAUUAUAAGACCUGACAACAGAGGAUUGAGCAUCA
B17: chr3:132387698:132387699:+_ENSG00000081307_ENST00000264991|hu_hu|FALSE|FALSE (ssRNA)
RNA: GGGAGUUCUACAGUCCGACGAUCUUGAACUUUACUUAAUCCUGCUUGAUGAGGUUGGAAGAAAAGUCUAUUCAUAUUGGCUAGUUCCACCUUGUCAUAAUCAAAGAGUAGCAACUUACCAAUGCCACAUCUUGUCAGCAUUUCCAACAGAGGAUUGAGCAUCA
B18: chr6:40197388:40197389:+_ENSMUSG00000057716_ENSMUST00000061740|mus_mus|mus_mus_mus_hu_False|18_58 (ssRNA)
RNA: GGGAGUUCUACAGUCCGACGAUCGAGACACUGGGGUGGAUUUAUUCCACCUCUGUUUGGGUGCUAGCCACUAAGACAGCUAUUUUGGGAUUCAUGGCCUUGAAUAUCAAGAGGGAAGGGACGAGAAUGGAAAGAGUCAAGAGUCAACAGAGGAUUGAGCAUCA
B19: chr11:98549071:98549072:+_ENSMUSG00000017221_ENSMUST00000017365|mus_hu|FALSE|FALSE (ssRNA)
RNA: GGGAGUUCUACAGUCCGACGAUCAUCCAGCUUGUCCAGGAACUCAUAGACCCGGGCGUGAUAAUAGUAACACUUUGCGGCUACAAGGUCUAGGGCCCGGCGGUUCUGAGUACUGAUCUUCUGCAUCAGAUCAUCAGAGAUCUUCAACAGAGGAUUGAGCAUCA
B20: chr15:103023242:103023243:-_ENSMUSG00000009575_ENSMUST00000118152|mus_mus|motif|central (ssRNA)
RNA: GGGAGUUCUACAGUCCGACGAUCAACUAGCAGCAUUGAUGAGGGGUUAAGGGAUUGGGGACAGAAACUCACCAAGGUCACGGAGUACUUCCAAACUUGGAAGUAGCUCAGUGAGGGCUAAAAAAACUUCGACUGAAGGUAUCCCAACAGAGGAUUGAGCAUCA
B21: chr7:99968543:99968544:+_ENSMUSG00000030643_ENSMUST00000032879|mus_mus|FALSE|FALSE (ssRNA)
RNA: GGGAGUUCUACAGUCCGACGAUCAAAGACCCUGAGUGAAUCUUCGGACUAGGCACGUCUUUCCCACUCCAGCGUUGCCAAUUAAAACAAUUUUGAACAGGAAAUCAUAAUCUUCCAUACUCAUUUACACAGCUGGUUUGGGAUCAACAGAGGAUUGAGCAUCA
B22: chr4:56883625:56883626:-_ENSMUSG00000055296_ENSMUST00000068792|mus_mus|FALSE|FALSE (ssRNA)
RNA: GGGAGUUCUACAGUCCGACGAUCUAUAGGCGUGCGCCACCACGCCCGGGUUUAAAAUGUGUAGACCAGGCUGGCCUCGAACUCGCGAUCCUCCUGCUUCUGCCUCCUUCAGCAAAUCCUACUGGCGUGCGCCACCACAACCAGCAACAGAGGAUUGAGCAUCA

Target: T1, UNK ZnF1-3 (human, UniProt Q9C0B0 31-174)
T1 sequence: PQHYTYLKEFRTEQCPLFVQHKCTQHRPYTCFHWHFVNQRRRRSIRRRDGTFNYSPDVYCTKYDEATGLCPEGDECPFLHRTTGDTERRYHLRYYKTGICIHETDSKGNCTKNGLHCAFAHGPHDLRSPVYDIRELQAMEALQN
Experiment: nsRBNS (natural sequence RNA bind-n-seq); RBNS binding buffer (assumed for nsRBNS): 25 mM Tris pH 7.5, 150 mM KCl, 3 mM MgCl2, 0.01% Triton X-100, 500 ug/ml BSA, 20 U/ml SUPERase-In, 4 C; UNK is unkempt and MSI1 is Musashi-1; names of the RNAs are library labels; protein concentration not given here; high values mean tight binding

Binder	binding signal
B1	1.46 enrichment R
B2	0.785 enrichment R
B3	0.841 enrichment R
B4	1.47 enrichment R
B5	0.405 enrichment R
B6	1.02 enrichment R
B7	1.21 enrichment R
B8	0.672 enrichment R
B9	1.12 enrichment R
B10	0.878 enrichment R
B11	2.21 enrichment R
B12	1.76 enrichment R
B13	0.642 enrichment R
B14	0.573 enrichment R
B15	0.508 enrichment R
B16	1.2 enrichment R
B17	0.799 enrichment R
B18	1.36 enrichment R
B19	0.693 enrichment R
B20	1.29 enrichment R
B21	1.1 enrichment R
B22	0.972 enrichment R
